# According to PubChem BioAssay AID1851 (National Center for Advancing Translational Sciences (NCATS), 2009):
# “And” between values parts separate entries of the source, which are not always exact repeats. Identical values can stand only once. Among all 16,000 compounds or so, about 5,700 (36%) were called active. Not shown: some 24% with an inconclusive outcome. Calls follow the shape of the dose curve; as a rule, active = well fitted curve in the direction sought with a large enough effect; inconclusive = small, poorly fitted or top-dose-only effect, or effect the other way; inactive = no such curve, though single readings can be large or run the other way. The list shows a part of the results.
# Target: Cytochrome P450 1A2 (Homo sapiens) (UniProt P05177)
# Sequence (P05177 whole entry, looked up): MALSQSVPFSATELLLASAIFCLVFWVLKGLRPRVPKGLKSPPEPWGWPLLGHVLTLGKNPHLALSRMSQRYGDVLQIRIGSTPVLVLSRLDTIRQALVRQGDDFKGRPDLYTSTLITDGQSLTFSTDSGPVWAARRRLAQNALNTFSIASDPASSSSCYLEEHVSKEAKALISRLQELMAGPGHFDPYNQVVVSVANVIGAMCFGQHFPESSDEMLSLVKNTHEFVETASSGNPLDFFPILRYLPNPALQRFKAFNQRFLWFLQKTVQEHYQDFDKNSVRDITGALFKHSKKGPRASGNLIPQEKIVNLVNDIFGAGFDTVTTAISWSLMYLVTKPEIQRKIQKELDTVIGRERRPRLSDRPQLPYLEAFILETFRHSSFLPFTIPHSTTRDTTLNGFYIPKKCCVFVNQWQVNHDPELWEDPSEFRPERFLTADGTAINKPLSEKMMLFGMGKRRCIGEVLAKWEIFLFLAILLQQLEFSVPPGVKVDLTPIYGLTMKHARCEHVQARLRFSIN
# Test: Cytochrome panel assay with activity outcomes
# Settings: recombinant CYP, pro-luciferin dealkylation, luminescence, p450-cyp1a2; series mostly up to 57.1 µM; activity, negative = inhibition: at the top concentration
# % is scaled to controls: 0 for no effect and ±100 for the full control effect.
SMILES,AC50,"activity, negative = inhibition"
N=C(N)c1ccccc1,–,-7.52% (inactive)
O=c1c(CCc2ccccc2)nc2cnc(Oc3ccccc3)nc2n1C1CC1,7940 nM (active),–
CNc1nc(-c2c(C)noc2C)nc2ccccc12,50.1 nM (active),–
CCCS(=O)(=O)N1CCCC(C(=O)NCCCOCC)C1 (stereo not drawn),–,9.24% (inactive)
Cc1cccc(C(=O)NN(C)c2nc(-c3ccccc3)nnc2C(F)(F)F)c1,–,21.4% (inactive)
C[C@H](O/N=C1/[C@H]2O[C@@H]2[C@@H](O)[C@H]2[C@H]1CCn1c(=O)n(-c3ccccc3)c(=O)n12)c1cn([C@H](CO)Cc2ccccc2)nn1,–,-6.4% [at 11.4 µM] (inactive) and 3.91% [at 11.4 µM] (inactive)
Cn1c(=O)c2[nH]c(CSCc3ccccc3)nc2n(C)c1=O,–,-15.4% [at 2.29 µM] (inactive)
COc1ccc2[nH]cc(CCNc3cc(-c4cccnc4)ncn3)c2c1,3160 nM (active),–
Clc1ccccc1-c1nc(-n2ccnc2)c2ccccc2n1,158 nM (active),–
CCOC(=O)c1cnn(-c2nc(-c3cccc(F)c3)cs2)c1C(F)(F)F,2240 nM (active),–
O=C(c1ccco1)N1CCC2(CC1)CCN(c1ccccc1)CC2,–,-19% (inactive)
C/C(=N\NC(=O)c1cccc(Cl)c1)c1cccc(NC(=O)C(C)C)c1,5010 nM (active),–
O=C(CSCc1cccc(Cl)c1)NCc1ccc2c(c1)OCO2,3160 nM (active),–
CCN1C(=O)N[C@@H](c2ccccc2)C1=O,–,-16.1% [at 25.6 µM] (inactive)
CCCCCc1nc2c(=O)[nH]c3ccccc3c2o1,398 nM (active),–
COc1ccc(CCNC(=O)c2ccc3c(=O)n(Cc4ccco4)c(=S)[nH]c3c2)cc1OC,25100 nM (active),–
CCN1C(=O)[C@H]2[C@H]3[C@H](O)[C@H](O)C/C(=N/NC(=O)OCc4ccccc4)[C@H]3CC[C@@H]2C1=O,–,-7.29% [at 11.4 µM] (inactive)
CN1CCc2c(c3ccccc3n2C)C1,12600 nM (active),–
Cc1ccc(OCC(O)Cn2c3ccccc3c3ccccc32)cc1 (stereo not drawn),1410 nM (active),–
COc1ccccc1-c1nnc(SCc2nc3ccccc3s2)n1C,14100 nM (active),–
O=C(N/N=C/c1ccc(Br)s1)c1ccccc1[N+](=O)[O-],14100 nM (active),–
CC(C)C[C@H]1C(=O)N2CCC[C@@H]2[C@]2(O)O[C@](NC(=O)[C@@H]3C=C4c5cccc6[nH]c(Br)c(c56)C[C@H]4N(C)C3)(C(C)C)C(=O)N12,–,-8.76% (inactive)

SMILES,AC50,"activity, negative = inhibition"
O=C(NCCN1CCN(Cc2ccccc2)CC1)C1c2ccccc2C(=O)N2CCc3ccccc3C12 (stereo not drawn),–,-14% (inactive)
O=C1SC(c2ccccc2)=C/C1=C\N1CCCCC1,1000 nM (active),–
NC(N)=N/N=C\c1ccc(O)c(C(=O)O)c1,–,-11.9% [at 2.29 µM] (inactive)
CCn1c(SCc2ccc(C#N)cc2)nnc1-c1ccc(S(=O)(=O)N2CCCCC2)cc1,–,-23.3% (inactive)
COc1ccc(N=C2S/C(=C\c3ccc(C)s3)C(=O)N2CC(C)C)cc1,–,-5.67% (inactive)
C#CCCCO/N=C1/C[C@@H](O)[C@@H](O)[C@@H]2[C@@H]3C(=O)N(C[C@@H]4CCCO4)C(=O)[C@H]3CC[C@@H]12,–,1.69% [at 11.4 µM] (inactive)
COC(=O)c1ccc(C(=O)OC)c(NC(=S)N2CCN(c3ccccc3)CC2)c1,4470 nM (active),–
COc1ccc(N2CCN(S(=O)(=O)c3ccc4c(c3)CCCC4)CC2)c([N+](=O)[O-])c1,–,-18.7% (inactive)
COc1ccc(O[C@H]2C=C[C@@H](c3ccccc3)O[C@@H]2CO/N=C\[C@@H](C)[C@H](OCc2ccccc2)C(C)C)cc1,–,-3.11% [at 11.4 µM] (inactive)
O=C(Cn1ccc(=O)[nH]c1=O)Nc1ccc(C(=O)O)c(O)c1,–,-16.5% [at 2.29 µM] (inactive)
CCOc1cccc2cc(C(N)=O)c(=NCc3ccccc3)oc12,2240 nM (active),–
N[C@H](C(=O)O)[C@H](N)C(=O)O,–,-13.3% [at 11.4 µM] (inactive)
COc1ccc(/C=N/n2c(-c3cccs3)n[nH]c2=S)cc1,631 nM (active),–
COc1ccc(COC(=O)N/N=C2/C[C@@H](O)[C@@H](O)[C@@H]3[C@H]4C(=O)N(c5ccc(F)cc5F)C(=O)[C@@H]4CC[C@H]23)cc1,–,-6.28% [at 11.4 µM] (inactive)
CO[C@H]1COC(=O)C/C=C\[C@@H](C)[C@H](OC)COC(=O)CCC[C@@H]1C,–,-5.95% [at 11.4 µM] (inactive)
N#Cc1cccc(NC(=O)N2CC[C@@]3(CCCNC3)C2)c1,–,-17.6% (inactive)
Cc1c(NC(=S)/C=C2\N(C)c3ccccc3C2(C)C)c(=O)n(-c2ccccc2)n1C,–,-5.66% (inactive)
CCOC(=O)[C@H](N)/C=C(\C)CP(=O)(O)O,–,-17.3% (inactive)
Cc1cccc(CSCCNC(=O)c2ccc(N(C)S(=O)(=O)c3ccccc3)cc2)c1,–,-9.88% (inactive)
COc1ccccc1NC(=O)Nc1nnc(-c2ccco2)s1,2000 nM (active),–
CCN(CC)C(=O)c1cc2cc([N+](=O)[O-])ccc2s1,2000 nM (active),–
CCOC(=O)CSc1nc(-c2ccccc2)nc2ccccc12,501 nM (active),–

SMILES,AC50,"activity, negative = inhibition"
N[C@H](C(=O)O)[C@@H](O)c1cnc[nH]1,–,-2.61% [at 11.4 µM] (inactive)
CNC(=O)Oc1ccc2c(c1)[C@@]1(C)CCN(C)[C@@H]1N2C,–,-15.8% (inactive)
O=C(CCN1C(=O)C2C3C=CC(C3)C2C1=O)Nc1c(F)cccc1F (stereo not drawn),–,2.98% (inactive)
O=C(Nc1ccccc1)N1CCC2(CC1)CCN(C(=O)c1cnccn1)CC2,–,-20.1% (inactive)
COCCCN=CC1=C(O)CC(C)(C)CC1=O,–,-13.1% (inactive)
CCN(CC)CCCNC(=O)C1CCC(=O)N(c2ccc(OC)cc2)C1c1ccc(F)cc1 (stereo not drawn),–,-25.8% (inactive)
Clc1ccccc1CSc1nnc(/C=C/c2ccccc2)o1,1260 nM (active),–
COc1ccc(N2CC(C(=O)Nc3cc(C)on3)CC2=O)cc1 (stereo not drawn),–,-2.16% (inactive)
OC1CC2CC[C@H](C1)N2CCCN1c2ccccc2Sc2ccc(Cl)cc21 (stereo partly drawn),–,-12.5% [at 11.4 µM] (inactive)
Cc1cc(NC(=O)CCC(=O)N(CC2CCCO2)C(C(=O)NC2CCCC2)c2cccnc2)no1 (stereo not drawn),–,3.67% (inactive)
O=C(c1cnccn1)N1CCC[C@@]2(CCN(c3ncccn3)C2)C1,–,-14.5% (inactive)
C/C(=C\C(=O)c1ccc(Br)cc1)NCc1ccc2c(c1)OCO2,1410 nM (active),–
CN(C)Cc1ccccc1-c1cc(NC2CC2)ncn1,12600 nM (active),–
Cc1cnc(CNc2ncnc3ccc(-c4ccccc4Cl)cc23)cn1,6310 nM (active),–
CCCN(CC1CC1)c1nc(C)nc(Nc2c(Cl)cc(Cl)cc2Cl)c1Cl,–,-15.7% (inactive)
COc1cccc(-c2cncnc2NCCc2c[nH]c3ccc(OC)cc23)c1,2000 nM (active),–
C[C@H](O)C(=O)Nc1c(I)c(C(=O)NC(CO)CO)c(I)c(C(=O)NC(CO)CO)c1I,–,0.269% [at 25.6 µM] (inactive)
Clc1ccc(CSc2nnc(-c3sccc3-n3cccc3)o2)cc1,2820 nM (active),–
O=C(O)[C@@H]1CS[C@@]2(CCCN(Cc3ccccc3)C2)N1,–,-12% [at 2.29 µM] (inactive)
CO/N=C(\C(=O)N[C@@H]1C(=O)N2C(C(=O)O)=C(COC(C)=O)CS[C@@H]12)c1csc(N)n1,–,-6.57% (inactive)
CN(Cc1ccco1)C(=O)C1CCC(=O)N1Cc1ccc(F)cc1 (stereo not drawn),–,17.4% (inactive)
OC[C@@H]1O[C@@H](n2cnc3c(NC4CCCC4)ncnc32)[C@H](O)[C@H]1O,–,-4.01% (inactive)

SMILES,AC50,"activity, negative = inhibition"
O=[N+]([O-])c1cccc2c(Br)[nH]nc12,126 nM (active),–
O=C1CCCc2ccccc2N1Cc1ccccc1Cl,14100 nM (active),–
CC(=O)OC[C@@H]1O[C@H](C/C=N\OC[C@@H](O)COCc2ccco2)C=C[C@@H]1OC(C)=O,–,1.52% [at 11.4 µM] (inactive)
CCc1ccc(OCC(=O)NNC(=O)CSc2ncnc3sc(C)c(C)c23)cc1,–,-21.4% (inactive)
COc1cc2c3c(c1OC)C1(C=CC(=O)C=C1)CC3N(C(=O)c1ccccc1)CC2 (stereo not drawn),–,-2.36% (inactive)
Cc1ccc(OCCOCCn2ccnc2)c(Br)c1,282 nM (active),–
O=C(c1ccncc1)N1CCC2(CC1)CN(c1ccccc1)C2,–,-19.4% (inactive)
CSc1nncc(/C(C)=N\Nc2ccccc2)n1,12600 nM (active),–
COc1ccc(-n2c(C)n[nH]c2=O)cc1,–,-1.01% (inactive)
Cc1cc(C)cc(C(=N)c2ccccc2Cc2cccc3ccccc23)c1,–,-5.4% [at 2.29 µM] (inactive)
CN1CCC(=C2c3ccccc3CC(=O)c3sccc32)CC1,inactive,–
COC(=O)N1CCC2(CC1)CN(C(=O)Nc1ccc(OC)cc1)C2,–,-0.895% (inactive)
CCOC(=O)N1CCN(C(=O)CSCc2ccc(Cl)cc2)CC1,6310 nM (active),–
Oc1cc(O)c2c(c1)O[C@@H](c1ccc(O)c(O)c1)[C@H](O[C@@]1(c3cc(O)c(O)c(O)c3)Oc3cc(O)cc(O)c3[C@H](O)[C@@H]1O)C2,–,-13.3% [at 11.4 µM] (inactive)
Cc1cccc(N/C(=N\S(=O)(=O)c2ccccc2)C(F)(F)F)c1,14100 nM (active),–
Cc1ccc(/C=C/C(=O)c2nc3ccccc3[nH]2)cc1,1780 nM (active),–
COc1ccc2cc1Oc1ccc(cc1)C[C@@H]1c3c(cc(OC)c4c3Oc3cc5c(cc3O4)CCN[C@H]5C2)CCN1C,–,-14.6% [at 11.4 µM] (inactive)
COc1ccc(/C=C/C(=O)Nc2nc(C)cc(C)n2)cc1OC,5010 nM (active),–
COc1ccc(/C=N/NC(=O)CCc2ccccc2)cc1O,25100 nM (active),–
Cc1ccc(-c2cc(C(F)F)n3ncc(C(=O)Nc4c(C)nn(Cc5c(Cl)cccc5Cl)c4C)c3n2)cc1,–,-19.7% (inactive)
CCS(=O)(=O)N1CCC(C(=O)NCC2CCCO2)CC1 (stereo not drawn),–,-7.48% (inactive)
O=C(OC1CCN(c2ncc(C(F)(F)F)cc2Cl)CC1)c1ccccc1,–,-17.9% (inactive)
